15 molecules from PubChem BioAssay (NCATS) can be followed below.

Each structure is given as a SMILES string. Where “and” joins values, the source holds several entries; their conditions need not be identical. Identical values can stand only once. Values without a mark were called inactive. Results filed as inconclusive are left out. Where a structure was tested more than once in an assay, its records may differ in their call. Calls of active or inactive are those of the source. Calls follow the shape of the dose curve; as a rule, active = well fitted curve in the direction sought with a large enough effect; inconclusive = small, poorly fitted or top-dose-only effect, or another doubt; inactive = no such curve, though single readings can be large; an effect the other way counts as inactive or inconclusive.

In assay [1] the target is Cytochrome P450 3A4 (Homo sapiens) (UniProt P08684). The assay is described as follows: qHTS Assay for Inhibitors and Substrates of Cytochrome P450 3A4 (AID 884). Also: nearly all actives have a fitted effect of over 50% in size. Also: potency is read from the fitted curve at half-maximal effect. The method in brief:
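Luminescent readout of luciferin produced by CYP3A4 (20 nM) dealkylation of Luciferin-PPXE, 25 uM (its KM). NADPH-driven reaction ran 60 min at RT after 10 min compound preincubation; data scaled to 57 uM ketoconazole as 100% inhibition.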

The next assay has as its system AS120. The assay is described as follows: qHTS profiling for inhibitors of Plasmodium falciparum proliferation (AID 504749). Also: nearly all actives have a fitted effect of over 60% in size. Also: potency is read from the fitted curve at half-maximal effect. Conditions: P. falciparum in erythrocytes, SYBR Green DNA, 72 h; series mostly up to 28.7 µM. A digest of the protocol:
(§1)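 Quantitative HTS: compounds pinned into medium, infected erythrocytes added (0.3% parasitemia, 2.5% hematocrit), 72 h culture at 37 C under 5% CO2. Saponin/Triton lysis with SYBR Green I, overnight RT, then fluorescence read.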
(qHTS replaces the single test concentration by a dilution series.)

Another assay relates to CP191. The description is as above. Conditions: P. falciparum in erythrocytes, SYBR Green DNA, 72 h; series mostly up to 28.7 µM. The method in brief:
as §1

For the next assay, the system named is CP215. Described as above. Particulars: P. falciparum in erythrocytes, SYBR Green DNA, 72 h; series mostly up to 28.7 µM. A digest of the protocol:
as §1

Another assay deals with CP260. Described as above. Conditions: P. falciparum in erythrocytes, SYBR Green DNA, 72 h; series mostly up to 28.7 µM. A digest of the protocol: as §1
For a further assay, the system named is CP265. The description is as above. Particulars: P. falciparum in erythrocytes, SYBR Green DNA, 72 h; series mostly up to 12.8 µM. The method in brief:
as §1

Another assay has as its system CP291. The assay is described as above. Conditions: P. falciparum in erythrocytes, SYBR Green DNA, 72 h; series mostly up to 28.7 µM. A digest of the protocol: as §1
A further assay concerns CP335. Described as above. Conditions: P. falciparum in erythrocytes, SYBR Green DNA, 72 h; series mostly up to 12.8 µM. A digest of the protocol: as §1
A further assay deals with DIV14. The assay is described as above. Conditions: P. falciparum in erythrocytes, SYBR Green DNA, 72 h; series mostly up to 28.7 µM. A digest of the protocol:
as §1

For a further assay, the system named is DIV17. The assay is described as above. Conditions: P. falciparum in erythrocytes, SYBR Green DNA, 72 h; series mostly up to 28.7 µM. A digest of the protocol: as §1
Another assay has as its system PAD. The assay is described as above. Conditions: P. falciparum in erythrocytes, SYBR Green DNA, 72 h; series mostly up to 28.7 µM. The method in brief:
as §1

For the next assay, the system named is SC27B. The assay is described as above. Conditions: P. falciparum in erythrocytes, SYBR Green DNA, 72 h; series mostly up to 28.7 µM. A digest of the protocol: as §1
The subject of the next assay is TAB165. Described as above. Particulars: P. falciparum in erythrocytes, SYBR Green DNA, 72 h; series mostly up to 28.7 µM. A digest of the protocol:
as §1

A short description of assay [2]: qHTS assay for environmental chemicals that activate the Aryl hydrocarbon Receptor (AhR) signaling pathway (AID 651777). Also: nearly all actives have a fitted effect of over 15% in size. Also: potency is read from the fitted curve at half-maximal effect. As to activation: % of control where 0% means no effect. Particulars: 1A2-DRE human hepatoma cells, luciferase, 24 h; activation: hits give high values. A digest of the protocol:
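Induction of CYP1A2 transcription through AhR is detected by luciferase in 1A2-DRE hepatoma cells. Compounds or DMSO act for 24 hr at 37 C before a 30 min One-Glo step at room temperature.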

The subject of a further assay is 7G8. The assay is described as follows: qHTS profiling for inhibitors of Plasmodium falciparum proliferation (AID 504749). Also: nearly all actives have a fitted effect of over 60% in size. Also: potency is read from the fitted curve at half-maximal effect. Particulars: P. falciparum in erythrocytes, SYBR Green DNA, 72 h; series mostly up to 12.8 µM. A digest of the protocol: as §1
The subject of another assay is ICS. Described as above. Conditions: P. falciparum in erythrocytes, SYBR Green DNA, 72 h; series mostly up to 28.7 µM. The method in brief: as §1
The test system of a further assay is W2. The assay is described as above. Conditions: P. falciparum in erythrocytes, SYBR Green DNA, 72 h; series mostly up to 12.8 µM. The method in brief: as §1
Assay [3] addresses Cytochrome P450 2D6 (Homo sapiens) (UniProt P10635). Briefly: qHTS Assay for Inhibitors and Substrates of Cytochrome P450 2D6 (AID 891). Also: nearly all actives have a fitted effect of over 60% in size. Also: potency is read from the fitted curve at half-maximal effect. The method in brief: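 Luminescent read-out of luciferin formed by 5 nM human CYP2D6 demethylating 30 uM Luciferin-ME EGE (Km level) over 60 min at room temperature after NADPH regeneration addition. Data normalized to full inhibition by 1.43 uM quinidine.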

Assay [4] deals with Cytochrome P450 2C19 (Homo sapiens) (UniProt P33261). Briefly: qHTS Assay for Inhibitors and Substrates of Cytochrome P450 2C19 (AID 899). Also: nearly all actives have a fitted effect of over 60% in size. Also: potency is read from the fitted curve at half-maximal effect. The method in brief:
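Human CYP2C19 (5nM) with Luciferin-H EGE at 10uM (its KM) in 50mM KPO4 was preincubated with compound for 10 min at 37C. NADPH regeneration started a 60 min 37C reaction. Luciferin was read by luminescence, normalized to 57uM ketoconazole.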

Assay [5] concerns the target Alpha-galactosidase (Coffea arabica) (UniProt Q42656). Briefly: Counterscreen for Glucocerebrosidase Inhibitors: qHTS Assay for Coffee Bean alpha-Galactosidase at pH 5.9 (AID 998).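 Also: plate controls were uninhibited enzyme for no effect and no-enzyme basal signal for full effect.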 The method in brief:
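In 50 mM citric acid pH 5.9 with 0.005% Tween-20, coffee bean enzyme hydrolyses 80 uM 4-MU alpha-D-galactopyranoside over 20 min at RT. Activity is normalized to controls; AC50 comes from Hill-modelled concentration-response data.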
In general terms: A counterscreen serves to expose hits that act by an unwanted route or on another target.

Cytochrome P450 2D6 (Homo sapiens), sequence (P10635 whole entry, looked up): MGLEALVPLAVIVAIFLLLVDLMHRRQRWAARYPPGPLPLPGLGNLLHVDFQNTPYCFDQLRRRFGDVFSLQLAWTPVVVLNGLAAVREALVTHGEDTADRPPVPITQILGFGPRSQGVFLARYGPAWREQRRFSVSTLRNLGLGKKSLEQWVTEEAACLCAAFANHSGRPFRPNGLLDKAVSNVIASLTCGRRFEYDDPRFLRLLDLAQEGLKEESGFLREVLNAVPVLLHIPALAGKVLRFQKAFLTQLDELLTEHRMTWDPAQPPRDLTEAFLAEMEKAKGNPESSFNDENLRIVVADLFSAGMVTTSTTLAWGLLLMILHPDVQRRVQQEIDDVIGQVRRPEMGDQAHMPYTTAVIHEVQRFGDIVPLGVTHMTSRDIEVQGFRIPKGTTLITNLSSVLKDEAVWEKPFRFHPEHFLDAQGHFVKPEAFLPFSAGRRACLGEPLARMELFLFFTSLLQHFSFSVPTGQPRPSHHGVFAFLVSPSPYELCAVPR
Cytochrome P450 2C19 (Homo sapiens), sequence (P33261 whole entry, looked up): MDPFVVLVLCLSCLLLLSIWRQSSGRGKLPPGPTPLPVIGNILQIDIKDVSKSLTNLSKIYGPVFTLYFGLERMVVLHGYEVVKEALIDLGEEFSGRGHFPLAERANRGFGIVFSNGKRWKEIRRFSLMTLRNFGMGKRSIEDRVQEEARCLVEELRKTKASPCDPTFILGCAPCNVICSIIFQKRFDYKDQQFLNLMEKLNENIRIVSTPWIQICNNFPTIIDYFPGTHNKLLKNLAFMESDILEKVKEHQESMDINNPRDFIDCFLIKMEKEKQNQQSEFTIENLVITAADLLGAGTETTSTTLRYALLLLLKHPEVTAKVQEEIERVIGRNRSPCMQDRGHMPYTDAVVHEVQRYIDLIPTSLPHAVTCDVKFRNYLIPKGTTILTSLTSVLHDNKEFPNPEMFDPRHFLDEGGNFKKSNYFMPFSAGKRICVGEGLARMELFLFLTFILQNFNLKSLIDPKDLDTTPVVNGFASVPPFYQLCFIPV
Alpha-galactosidase (Coffea arabica), sequence (Q42656 whole entry, looked up): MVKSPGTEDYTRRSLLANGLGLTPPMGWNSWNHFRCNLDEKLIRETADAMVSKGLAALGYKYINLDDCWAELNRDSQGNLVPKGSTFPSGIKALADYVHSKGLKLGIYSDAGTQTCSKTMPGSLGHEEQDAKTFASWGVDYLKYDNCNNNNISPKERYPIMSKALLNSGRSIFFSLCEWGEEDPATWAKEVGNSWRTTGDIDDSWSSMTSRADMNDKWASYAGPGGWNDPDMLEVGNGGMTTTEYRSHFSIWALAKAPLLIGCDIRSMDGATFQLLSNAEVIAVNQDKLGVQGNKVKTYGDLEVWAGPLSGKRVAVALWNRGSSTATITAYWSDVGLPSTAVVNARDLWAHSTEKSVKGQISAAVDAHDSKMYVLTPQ
Cytochrome P450 3A4 (Homo sapiens), sequence (P08684 whole entry, looked up): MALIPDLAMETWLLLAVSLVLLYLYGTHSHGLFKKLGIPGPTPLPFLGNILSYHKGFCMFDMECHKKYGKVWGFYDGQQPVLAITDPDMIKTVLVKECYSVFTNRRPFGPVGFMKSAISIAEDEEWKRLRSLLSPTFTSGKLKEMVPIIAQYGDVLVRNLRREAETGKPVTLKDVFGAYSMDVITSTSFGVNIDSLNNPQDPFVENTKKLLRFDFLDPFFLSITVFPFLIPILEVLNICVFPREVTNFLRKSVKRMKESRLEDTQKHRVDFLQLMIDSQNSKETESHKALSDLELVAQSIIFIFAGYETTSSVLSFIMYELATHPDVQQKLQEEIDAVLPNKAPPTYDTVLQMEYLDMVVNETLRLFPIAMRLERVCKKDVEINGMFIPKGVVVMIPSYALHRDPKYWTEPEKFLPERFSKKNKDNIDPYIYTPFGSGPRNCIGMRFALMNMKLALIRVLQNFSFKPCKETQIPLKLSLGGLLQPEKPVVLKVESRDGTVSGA

On to `CC(C)c1c(CN(C)[C@@H](C)Cc2ccccc2)n(C)n(-c2ccccc2)c1=O`, for which, in [1], the Potency was 3.98 µM (active). The Potency entry in the assay on AS120, with CP191, in the assay on CP215, in the assay with CP260, with CP265 and in the assay on CP291 was “inactive” each time. Moreover, the Potency entry in the assay on CP335, in the assay on DIV14, with DIV17, with PAD, in the assay on SC27B and with TAB165 was “inactive” each time.

With `CCNc1nc(Cl)nc(NC(C)C)n1`, the Potency entry in [1] is “inactive”. The activation in assay [2] is -0.785% and 0.245%.

As for `C[C@H](N)[C@@H](O)c1ccccc1`, the Potency result in the assay on 7G8, in the assay on AS120, with CP191, in the assay with CP215, with CP260 and with CP265 was “inactive” each time. Besides, the Potency entry in the assay on CP335, with DIV14, in the assay with DIV17, in the assay on ICS, with PAD and with SC27B was “inactive” throughout. In addition, the Potency entry in the assay with TAB165 and in the assay with W2 was “inactive” each time.

For `CCC[C@@](C)(COC(N)=O)COC(=O)NC(C)C`, the Potency entry in [3] and in [4] was “inactive” each time.

For `COc1ccc2c(c1OC)C(=O)O[C@H]2[C@H]1c2cc3c(cc2CCN1C)OCO3`, the Potency entry in assay [3] was “inactive”. The Potency in [4] was 1.26 µM (active) and 79.4 nM (active). Also, the result in assay [5] was inactive.

Regarding `C[C@@]12CCC(=O)C=C1C=C[C@H]1[C@H]3CC[C@](O)(CCC(=O)O)[C@]3(C)CC[C@@H]12`, the Potency result with AS120, in the assay on CP191, with CP215, with CP265, in the assay on CP291 and in the assay on CP335 was “inactive” each time. In addition, the Potency entry in the assay with DIV14, in the assay on PAD and with SC27B was “inactive” each time. Besides, the figures for the Potency in the assay with ICS and in the assay with W2 were 3.55 µM (active) and 5.73 µM (active), respectively.

With `CC[C@@H]1[C@@H]2C[C@H]3[C@H]4N(C)c5ccccc5[C@@]45C[C@@H]([C@@H]2[C@@H]5O)N3[C@H]1O`, the Potency in [3] is 3.98 µM (active). In addition, the Potency result in the assay on CP191, in the assay on CP260, in the assay with CP265, in the assay on CP291, in the assay on CP335 and in the assay with SC27B was “inactive” throughout. In addition, in the assay on TAB165, the Potency entry is “inactive”.

For `C[C@@]12CC[C@H]3[C@@H](CC[C@@H]4C[C@H]5S[C@H]5C[C@]43C)[C@H]1CC[C@H]2O`, the Potency in assay [4] was 63.1 nM (active). Besides, the Potency entry in the assay with AS120, with CP191, in the assay on CP215, in the assay on CP260, in the assay on CP265 and with CP291 was “inactive” in each case. Moreover, the Potency entry in the assay on CP335, with DIV14, in the assay on DIV17, in the assay with PAD, in the assay with SC27B and with TAB165 was “inactive” each time.

As for `CCc1cccc(CC)c1N(COC)C(=O)CCl`, in assay [1], the Potency entry was “inactive”. In addition, the activation in assay [2] was -1.54% and -2.21%.

On to `CN1CCc2cc3c(cc2[C@@H]1[C@@H]1OC(=O)c2c1ccc1c2OCO1)OCO3`, for which the Potency was 0.794 µM (active) in assay [1]; 398 nM (active) and 50.1 nM (active) in [4]. Moreover, the Potency entry in [3] is “inactive”.

For the molecule `CNC(=O)O/N=C/C(C)(C)SC`, the Potency entry in [1] was “inactive”. Moreover, in [2], the Potency was 39.8 µM (active); the activation is -0.995% and 0.0962%.

Turning to `CS(=N)(=O)CC[C@@H](N)C(=O)O` (some centres undefined), in assay [3], the Potency entry is “inactive”. The call in assay [5] was inactive.

With `COc1ccc2c(c1OC)CN1CCc3cc4c(cc3[C@H]1C2)OCO4`, the Potency is 0.0631 µM (active) in assay [3]; 1260 nM (active) in [4]; 3.55 µM (active) in the assay with 7G8; 2.03 µM (active) in the assay on CP215; 2.56 µM (active) with DIV14; 4.55 µM (active) with DIV17. Further, the results for the Potency in the assay with PAD and in the assay with W2 were 3.16 µM (active) and 2.28 µM (active), respectively.

On to `C=CCc1ccc(OC)cc1`, for which the activation in [2] is 0.798%.

In the case of `C#CCN(C)[C@@H](C)Cc1ccccc1`, the result in assay [5] was inactive. Also, the Potency result in the assay on 7G8, in the assay on AS120, in the assay with CP191, in the assay on CP215, with CP265 and with CP291 was “inactive” throughout. The Potency result with CP335, in the assay on DIV17, with ICS, with PAD, in the assay with SC27B and in the assay with TAB165 was “inactive” each time. Moreover, the Potency entry in the assay with W2 was “inactive”.
